Data as given in PubChem BioAssay (NCATS).
Inconclusive results are not listed. Active and inactive are the calls of the source. Unless noted, calls come from the whole dose curve; as a rule, active = well fitted curve in the direction sought with a large enough effect; inconclusive = small, poorly fitted or top-dose-only effect, or another doubt; inactive = no such curve, though single readings can be large; an effect the other way counts as inactive or inconclusive.

Experiments:
[1] = Primary qHTS for inhibitors of nuclear receptor binding SET domain protein 2 (NSD2) in an isogenic RCH-ACV NSD2 p.E1099K mutant (9B) (AID 1645876); details: RCH-ACV NSD2 E1099K (9B) viability, CellTiter-Glo, 72 h; series mostly up to 44.9 µM; note: nearly all actives have a fitted effect of over 70% in size; note: potency is the fitted concentration of half-maximal effect
[2] = Primary qHTS for inhibitors of nuclear receptor binding SET domain protein 2 (NSD2) in an RCH-ACV wild type WT cells (2C) (AID 1645877); details: RCH-ACV (leukaemia line) NSD2 WT (2C) viability, CellTiter-Glo, 72 h; series mostly up to 44.9 µM; note: nearly all actives have a fitted effect of over 70% in size; note: potency is the fitted concentration of half-maximal effect
[3] = molecular target: Glutathione peroxidase 1 (Homo sapiens) (UniProt P07203); test: Primary qHTS Assay for Inhibitors of Recombinant Selenoprotein Glutathione Peroxidase 1 (GPX1) (AID 1845191); details: recombinant GPX1, GR-coupled NADPH fluorescence, 15 min; series mostly up to 48.8 µM; note: nearly all actives have a fitted effect of over 65% in size
Sequence of Glutathione peroxidase 1 (Homo sapiens) (P07203 whole entry, looked up): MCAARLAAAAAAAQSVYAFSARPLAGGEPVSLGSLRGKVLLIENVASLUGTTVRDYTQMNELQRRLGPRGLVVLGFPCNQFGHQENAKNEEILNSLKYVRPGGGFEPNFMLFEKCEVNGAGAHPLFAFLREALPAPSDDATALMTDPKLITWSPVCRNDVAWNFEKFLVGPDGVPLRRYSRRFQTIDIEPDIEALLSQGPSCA
How it was run: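 NADPH consumption tracked by fluorescence at 340/450 nm between t=0 and t=15 min, room temperature. Final mix: 10 nM GPX1, 100 nM glutathione reductase, 1 mM GSH, 0.5 mM NADPH, 0.5 mM cumene hydroperoxide, 0.01% BSA; 30 min compound–enzyme preincubation.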

[4] = molecular target: Phospholipid hydroperoxide glutathione peroxidase GPX4 (Homo sapiens) (UniProt P36969); test: Primary qHTS Assay for Inhibitors of Recombinant Selenoprotein Glutathione Peroxidase 4 (GPX4) (AID 1845192); details: recombinant GPX4, GR-coupled NADPH fluorescence, 15 min; series mostly up to 50 µM; note: nearly all actives have a fitted effect of over 65% in size; note: potency is the fitted concentration of half-maximal effect
Sequence of Phospholipid hydroperoxide glutathione peroxidase GPX4 (Homo sapiens) (P36969 whole entry, looked up): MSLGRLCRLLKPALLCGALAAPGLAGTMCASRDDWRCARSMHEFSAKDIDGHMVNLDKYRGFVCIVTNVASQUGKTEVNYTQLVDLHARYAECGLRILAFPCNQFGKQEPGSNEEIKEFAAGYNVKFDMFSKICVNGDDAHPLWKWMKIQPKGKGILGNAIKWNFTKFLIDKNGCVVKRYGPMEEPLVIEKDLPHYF
How it was run: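 NADPH consumption followed by fluorescence at 340/450 nm, t=0 and after 15 min at room temperature. Reaction started with cumene hydroperoxide (0.5 mM final) after 30 min compound–GPX4 preincubation; final 200 nM GPX4, 100 nM GR, 1 mM GSH, 0.5 mM NADPH.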

[5] = qHTS drug screen for cell cycle checkpoint inhibitors in PARPi-resistant BRCA-mutant ovarian cancer cell lines. (AID 1963452; calls by dose curve; note: potency is the fitted concentration of half-maximal effect); details: PEO1/OlaR viability, CellTiter-Glo luminescence, 96 h; for Z-AUC: stronger effect = lower value
How it was run: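 PEO1, PEO4 and PEO1/OlaR ovarian cancer cells, 600 per well, exposed 96 h at 37C to a dilution series. Viability read by CellTiter-Glo luminescence, normalized to DMSO and empty wells; activity summarized as Z-AUC.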

[6] = measured here: PEO1 parental Z-AUC

Row | Compound | Potency [1] | Potency [2] | Potency [3] | Potency [4] | Z-AUC [5] | Z-AUC [5, 6] | Z-AUC ([5]; measured here: PEO4 Z-AUC) | Potency [5]
1 | C=CC(C)(/C=C/c1ccc(O)cc1)CCC=C(C)C (stereo not drawn) | 20.6 µM (active) | 18.4 µM (active) | inactive | – | – | – | – | –
2 | NC(=O)c1ccc2nc(-c3ccc(C4(N)CCC4)cc3)c(-c3ccccc3)n2n1 | 0.296 µM (active) | 0.332 µM (active) | inactive | inactive | -0.331 (inactive) | -0.179 | 0.0521 | –
3 | CC(=O)NCCNc1cc(Cl)nn2c(-c3cccc(S(=O)(=O)N(C)C)c3)c(C)nc12 | 7.31 µM (active) | 4.61 µM (active) | inactive | – | – | – | – | –
4 | C[C@]1(C(=O)N(CCCC(=O)O)Cc2cccc(Cl)c2)CCN1C(=O)c1csc2ccccc12 | inactive | inactive | inactive | inactive | 0.897 (inactive) | 0.571 | 0.835 | –
5 | C=C1[C@H](OC(=O)/C=C(\C)CC)C[C@@H](C(C)C)[C@@H]2[C@H]([C@@H](C)OC(C)=O)C(=O)C[C@@H]12 | inactive | inactive | inactive | inactive | 1.28 (inactive) | 0.917 | 1.09 | –
6 | Cc1cc(C(=O)Nc2nc3cccc(Cl)c3n2C2CCCCN(C(=O)/C=C/CN(C)C)C2)ccn1 (stereo not drawn) | 6.51 µM (active) | 6.51 µM (active) | inactive | – | – | – | – | –
7 | Nc1n[nH]c(N)c1N=Nc1ccc(O)cc1 | 13 µM (active) | 14.6 µM (active) | inactive | – | – | – | – | –
8 | [O-][n+]1cccc(-c2nc3c(Cl)cccc3cc2[C@@H](Nc2ncnc3cccnc23)C(F)(F)F)c1 | 0.263 µM (active) | 0.468 µM (active) | inactive | inactive | -0.846 (inactive) | 0.42 | 0.695 | –
9 | CC(C)(C)C[C@H]1N[C@@H](C(=O)NC2CCC(O)CC2)[C@H](c2cccc(Cl)c2F)[C@@]12C(=O)Nc1cc(Cl)ccc12 (stereo partly drawn) | 1.48 µM (active) | 0.468 µM (active) | inactive | – | – | – | – | –
10 | CC[C@H](Nc1ncnc2nc[nH]c12)c1oc2ccccc2c(=O)c1-c1cccc(F)c1 | 1.32 µM (active) | 1.48 µM (active) | inactive | inactive | 0.58 (inactive) | 0.184 | 0.542 | –
11 | Cc1cc(Nc2ncnc3ccc(NC4=NC(C)(C)CO4)cc23)ccc1Oc1ccn2ncnc2c1 | 18.6 µM (active) | 16.6 µM (active) | inactive | inactive | -0.395 (inactive) | -0.0434 | -0.29 | –
12 | COc1ccccc1C(=O)Nc1cc2c(cc1N1CCNC[C@H]1C)n(C)c(=O)n2C | 20.9 µM (active) | 18.6 µM (active) | inactive | inactive | – | – | – | –
13 | c1ccc(-c2cc(CCC3CCNCC3)c3ccccc3n2)cc1 | 16.6 µM (active) | 13.2 µM (active) | inactive | inactive | -0.417 (inactive) | 0.0933 | 0.16 | –
14 | CC(C)(C)NC(=O)c1cncn1C1CCN(c2ccc(-c3nnc(C(F)(F)F)o3)cn2)CC1 | 2.63 µM (active) | 2.35 µM (active) | inactive | inactive | -0.537 (inactive) | 0.427 | 0.071 | –
15 | C=C1C(=O)OC2/C=C(/C)CC/C=C(/C)CCC12 (stereo not drawn) | 11.8 µM (active) | 8.33 µM (active) | inactive | inactive | 1.69 (inactive) | 1.29 | 1.11 | –
16 | Nc1cc(C(F)(F)F)c(-c2nc(N3CCOCC3)nc(N3CCOCC3)n2)cn1 | 0.742 µM (active) | 0.525 µM (active) | inactive | – | -0.884 (inactive) | -0.21 | -0.177 | –
17 | CC[C@H](C)[C@@H]([C@@H](CC(=O)N1CCC[C@H]1[C@H](OC)[C@@H](C)C(=O)N[C@@H](Cc1ccccc1)c1nccs1)OC)N(C)C(=O)[C@@H](NC(=O)[C@H](C(C)C)N(C)C)C(C)C | inactive | inactive | inactive | – | – | -3.14 | -2.96 | 27.5 µM (active)
18 | COc1ccc(S(=O)(=O)N2CCc3cccc(-c4ccncc4)c32)cc1 | 0.833 µM (active) | 0.934 µM (active) | inactive | – | -1.73 (inactive) | -1.49 | -1.55 | –
19 | C=CC(=O)Nc1cccc(Oc2nc(Nc3ccc(N4CCN(C)CC4)cc3)nc3ccsc23)c1 | 3.32 µM (active) | 3.32 µM (active) | inactive | inactive | -0.291 (inactive) | -0.486 | -0.146 | –
20 | C[C@@H]1COCCN1c1cc(-c2ccnn2C)c2ccnc(-c3ccn[nH]3)c2n1 | 0.209 µM (active) | 0.186 µM (active) | – | 20.2 µM (active) | – | – | – | –
21 | CC1=C2C[C@H]3[C@@H](CC[C@@H]4C[C@H](NS(C)(=O)=O)CC[C@@]43C)[C@@H]2CC[C@@]2(C1)O[C@@H]1C[C@H](C)CN[C@H]1[C@H]2C | 13.2 µM (active) | 13.2 µM (active) | inactive | – | 0.848 (inactive) | 0.333 | -0.208 | –
22 | Cc1ccc([C@@H]2O[C@H](CO)[C@@H](O)[C@H](O)[C@H]2O)cc1Cc1ccc(-c2ccc(F)cc2)s1 | 23.5 µM (active) | 20.9 µM (active) | inactive | inactive | -0.931 (inactive) | -1.18 | -1.2 | –
